The results in this text go back to PubChem BioAssay (Tox21).

Experiment [1] in a line: qHTS assay to identify small molecule agonists of the hypoxia (HIF-1) signaling pathway - cell viability counter screen (AID 1224844; calls by dose curve; further: nearly all actives have a fitted effect of over 50% in size; further: potency means the concentration at half of the fitted maximal effect). The gist of the method:
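Cytotoxicity was measured in parallel with the HRE-driven beta-lactamase readout: after 17 hrs of compound exposure at 37C, HRE-bla ME-180 cells received CellTiter-Glo and luminescence was recorded 30 min later.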
(Quantitative high-throughput screening tests each substance at several concentrations.)

The nature of experiment [2]: qHTS assay to identify small molecule agonists of H2AX (AID 1224845; active means well fitted activation curve with a large enough effect in the signal ratio in the repeat runs, not every such curve was filed as active; the % refers to the signal ratio). An outline of the steps: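 Wild-type CHO-K1 cells plated overnight, then exposed 3 hr at 37C to compounds at 15 concentrations (0.76% DMSO). Lysed, then HTRF anti-pH2AX(S139)-cryptate/anti-H2AX-d2 detection after 24 hr at room temperature; emissions 665 and 620 nm.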
Experiment [3] is described as follows: qHTS assay to identify small molecule agonists of H2AX - cell viability counter screen (AID 1224847; calls by dose curve; further: nearly all actives have a fitted effect of over 30% in size; further: potency means the concentration at half of the fitted maximal effect). The gist of the method: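 Cells plated first: CHO-K1, 1000 per well in 10% FBS medium, incubated overnight at 37C. Then 15-point compound titration added (final DMSO 0.76%) for 3 hr. Finally CellTiter-Glo added and luminescence read.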
A short description of experiment [4]: qHTS assay to identify small molecule agonists of the estrogen related receptor (ERR) signaling pathway from Tox21 library (AID 1224849; calls by dose curve; further: nearly all actives have a fitted effect of over 15% in size). The conditions noted are these: ERR reporter cell line, ONE-Glo luciferase, 18 h; at 92.4 µM (top of the series) unless noted. An outline of the steps:
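Cells carrying the ERR reporter were plated and allowed to settle for 6 h, exposed to library compounds for 18 h at 37 C, then lysed with ONE-Glo and luminescence measured.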

Experiment [5] is described as follows: qHTS RealTime-Glo MT Cell Viability Assay in HepG2 cells - 24 hour (AID 1224867). Further: nearly all actives have a fitted effect of over 50% in size. Further: potency means the concentration at half of the fitted maximal effect. An outline of the steps: (§1)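 HepG2 cells (600/well) were dispensed with RealTime-Glo reagents, incubated 5 h at 37 °C, then treated with compounds in DMSO for up to 40 h. Nonlytic NanoLuc luminescence reflecting viable cells was read at each stated time point.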
Experiment [6] in a line: qHTS RealTime-Glo MT Cell Viability Assay in HEK293 cells - 32 hour (AID 1224868). Further: nearly all actives have a fitted effect of over 50% in size. Further: potency means the concentration at half of the fitted maximal effect. The gist of the method:
(§2)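 HEK293 cells seeded with NanoLuc/prosubstrate reagent, rested 5 h at 37 C, then dosed and kept at 37 C up to 40 h. Nonlytic real-time luminescence from viable cells read at 0, 8, 16, 24, 32 and 40 h.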

A short description of experiment [7]: A CellTox Green Cytotoxicity Assay to monitor cytotoxicity in HEK293 cells - 0 hour (AID 1224869). Further: nearly all actives have a fitted effect of over 50% in size. An outline of the steps: (§3)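 Cells (HEK293, 600/well) and dye reagent are dispensed together. After 5 h at 37 C, 23 nL compound is pinned in. Plates stay at 37 C for 40 h with fluorescence read at 0h, 8h, 16h, 24h, 32h and 40h.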
The nature of experiment [8]: qHTS RealTime-Glo MT Cell Viability Assay in HepG2 cells - 40 hour (AID 1224870). Further: nearly all actives have a fitted effect of over 50% in size. Further: potency means the concentration at half of the fitted maximal effect. The gist of the method:
(§4)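 HepG2 cells mixed with RealTime-Glo MT reagents (NanoLuc plus cell-permeant prosubstrate) were seeded at 600 cells/well, incubated 5 h at 37 C/5% CO2, then pinned with compounds in DMSO; nonlytic luminescence tracked viability during 40 h treatment.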

Experiment [9] in a line: qHTS RealTime-Glo MT Cell Viability Assay in HEK293 cells - 16 hour (AID 1224872). Further: nearly all actives have a fitted effect of over 50% in size. Further: potency means the concentration at half of the fitted maximal effect. An outline of the steps:
as §2

A short description of experiment [10]: qHTS RealTime-Glo MT Cell Viability Assay in HepG2 cells - 8 hour (AID 1224873). Further: nearly all actives have a fitted effect of over 55% in size. Further: potency means the concentration at half of the fitted maximal effect. The gist of the method: as §4
A short description of experiment [11]: qHTS RealTime-Glo MT Cell Viability Assay in HEK293 cells - 40 hour (AID 1224874). Further: nearly all actives have a fitted effect of over 50% in size. Further: potency means the concentration at half of the fitted maximal effect. Particulars: RealTime-Glo luminescence; max response: active compounds read low. The gist of the method: (§5)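 Real-time viability in HEK293: signal arises when living cells convert a prosubstrate for NanoLuc in the medium, so luminescence tracks viable cell number. Compound (23 nL, DMSO) added 5 h post-seeding; kinetic reads at 0–40 h, 37 C.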

Experiment [12] is described as follows: A CellTox Green Cytotoxicity Assay to monitor cytotoxicity in HEK293 cells - 24 hour (AID 1224875). Further: nearly all actives have a fitted effect of over 45% in size. Further: potency means the concentration at half of the fitted maximal effect. The gist of the method: as §3
Experiment [13] can be described thus: A CellTox Green Cytotoxicity Assay to monitor cytotoxicity in HepG2 cells - 16 hour (AID 1224876). Further: nearly all actives have a fitted effect of over 45% in size. Further: potency means the concentration at half of the fitted maximal effect. The gist of the method: (§6)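 Cells and non-lytic dye reagent are dispensed together (600 HepG2 cells/well) and incubated 5 h before DMSO compound transfer. Kinetic fluorescence is then recorded in the same wells during 40 h at 37 C.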
The nature of experiment [14]: qHTS RealTime-Glo MT Cell Viability Assay in HepG2 cells - 32 hour (AID 1224877). Further: nearly all actives have a fitted effect of over 55% in size. Further: potency means the concentration at half of the fitted maximal effect. The gist of the method: as §1
The nature of experiment [15]: A CellTox Green Cytotoxicity Assay to monitor cytotoxicity in HepG2 cells - 24 hour (AID 1224878). Further: nearly all actives have a fitted effect of over 45% in size. Further: potency means the concentration at half of the fitted maximal effect. An outline of the steps:
as §6

The nature of experiment [16]: A CellTox Green Cytotoxicity Assay to monitor cytotoxicity in HepG2 cells - 40 hour (AID 1224879). Further: nearly all actives have a fitted effect of over 40% in size. Further: potency means the concentration at half of the fitted maximal effect. An outline of the steps: as §6
A short description of experiment [17]: qHTS assay to identify small molecule agonists of the hypoxia (HIF-1) signaling pathway (AID 1224846; active means well fitted activation curve with a large enough effect in the signal ratio in the repeat runs, not every such curve was filed as active; the % refers to the signal ratio). An outline of the steps: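 Compounds from the Tox21 10K library, dissolved in DMSO, are tested for induction of a hypoxia response element–controlled beta-lactamase reporter in ME-180 cells. Exposure lasts 17 hrs at 37C after a 5 hr settling period, followed by CCF4-AM FRET substrate.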

Experiment [18] in a line: qHTS assay to identify small molecule antagonists of the estrogen related receptor (ERR) signaling pathway from Tox21 library (AID 1224848). Further: nearly all actives have a fitted effect of over 50% in size. An outline of the steps: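 First, 2,000 ERR cells per well were plated and held 6 h at 37 C/5% CO2. Next, compounds in DMSO were pinned in and left 18 h at 37 C. Finally, ONE-Glo was added and luminescence read after 30 min at room temperature.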

Experiment [19] can be described thus: A CellTox Green Cytotoxicity Assay to monitor cytotoxicity in HEK293 cells - 40 hour (AID 1224871). Further: nearly all actives have a fitted effect of over 45% in size. The gist of the method: as §3
Experiment [20] is described as follows: qHTS RealTime-Glo MT Cell Viability Assay in HEK293 cells - 0 hour (AID 1224880). An outline of the steps:
as §5

A number with no mark means an inactive call. Records with an inconclusive call do not appear. The source made the active and inactive calls. Unless noted, the call rests on the fitted dose curve; in most records, active means well fitted curve in the direction sought with a large enough effect in the repeat runs; inconclusive means weak or mixed curves; inactive means no such curve, though single readings can be large; an effect the other way counts as inactive or inconclusive.
On the % scale 0 is the no-effect control and ±100 the full control effect.

On to `C[C@H]1CC[C@@H]2[C@@H](C)[C@H]3[C@H](C[C@H]4[C@@H]5CC=C6CC(O[C@@H]7O[C@H](CO)[C@H](O)[C@H](O[C@@H]8O[C@H](CO)[C@@H](O)[C@H](O)[C@H]8O)[C@H]7O[C@H]7O[C@@H](C)[C@H](O)[C@@H](O)[C@H]7O)CC[C@]6(C)[C@H]5CC[C@]34C)N2C1` (some centres not stated), for which the Potency was 16 µM (active) in experiment [1]; 32.9 µM (active) in experiment [3]; 50.6 µM (active) in [5]; 14.3 µM (active) in experiment [6]; 56.7 µM (active) in experiment [8]; 12.7 µM (active) in experiment [9]. In addition, the Potency was 45.1 µM (active) in experiment [10]; 14.3 µM (active) in experiment [11]; 4.51 µM (active) in experiment [12]; 22.6 µM (active) in experiment [13]; 50.6 µM (active) in [14]; 11.3 µM (active) in experiment [15]. For the same molecule, in experiment [16], the Potency is 22.6 µM (active). The Potency result in experiment [2] and in experiment [7] was “inactive” throughout. In addition, the activity change, positive = activation in experiment [4] was -50.4%.
With `C=CCOC(N)=O`, the Potency result in experiment [1], in experiment [3], in [18], in experiment [5], in [6] and in [7] was “inactive” throughout. Further, the Potency result in experiment [8], in [19], in experiment [9], in [10], in experiment [12] and in [14] was “inactive” each time. Further, the Potency entry in experiment [15], in [16] and in experiment [20] was “inactive” each time. In addition, in experiment [17], the result was inactive. In addition, the activity change, positive = activation in experiment [4] is 2.68%. Besides, the max response in experiment [11] was 0.832%.
Take `Cc1c(Cl)c(=O)oc2cc(OP(=O)(OCCCl)OCCCl)ccc12`: the Potency result in [1], in [3], in [8], in experiment [12], in experiment [13] and in [14] was “inactive” each time. In addition, the Potency result in [15], in experiment [16] and in [20] was “inactive” in each case. The molecule was called inactive in experiment [17].
Take `CCOC(=O)c1ccccc1S(=O)(=O)NC(=O)Nc1nc(Cl)cc(OC)n1`: the Potency result in experiment [1], in experiment [3], in experiment [5], in experiment [8], in experiment [10] and in [13] was “inactive” throughout. Also, the Potency result in experiment [14], in experiment [15] and in [16] was “inactive” throughout. For the same molecule, the result in [17] was inactive.
As to `CCCOCC(=Nc1ccc(Cl)cc1C(F)(F)F)n1ccnc1`, the Potency result in [1] and in experiment [20] was “inactive” each time. In addition, the outcome in experiment [17] was inactive. Also, the Potency in experiment [3] is 101 µM (active); in experiment [6], 48.9 µM (active); in experiment [9], 43.6 µM (active); in experiment [11] it was 48.9 µM (active); in [12], 48.9 µM (active); in experiment [13], 43.6 µM (active). Moreover, the Potency in experiment [15] and in experiment [16] was 43.6 µM (active) each time.
Consider `CCOP(=O)(NC(C)C)Oc1ccc(SC)c(C)c1` (configuration not stated), for which the Potency result in experiment [1], in experiment [2], in [5], in experiment [7], in experiment [8] and in [10] was “inactive” in each case. Besides, the Potency result in [12], in [14] and in experiment [20] was “inactive” throughout. Further, the Potency in experiment [6] was 12.3 µM (active).
`Oc1ccc(I)cc1`: the Potency result in [1], in experiment [3], in [5], in [6], in experiment [7] and in experiment [8] was “inactive” in each case. The Potency entry in [19], in experiment [9], in experiment [10], in experiment [12], in experiment [13] and in [14] was “inactive” in each case. The Potency result in [15] and in experiment [16] was “inactive” throughout. The molecule was classed as inactive in experiment [17]. In addition, the max response in experiment [11] is -9.46%.
For `Cc1cccc(OP(=O)(Oc2cccc(C)c2)Oc2cccc(C)c2)c1`, the Potency result in experiment [1], in [3], in experiment [5], in experiment [6], in experiment [7] and in experiment [8] was “inactive” throughout. The Potency result in [19], in [9], in [10], in experiment [12], in experiment [13] and in [14] was “inactive” throughout. In addition, the Potency result in [15], in [16] and in [20] was “inactive” throughout. The call in [17] was inactive.
